# Results published in PubChem BioAssay (NCATS).
# Target: Phenylethanolamine N-methyltransferase (Homo sapiens) (UniProt P11086)
# Experiment: Confirmatory Screen for Target Class Profiling of Small Molecule Inhibitors of Methyltransferases (AID 1745852)
# Conditions: MTase-Glo luminescence, SAH detection, recombinant enzyme; measured here: PNMT max response; stronger effect = lower value
# Phenylethanolamine N-methyltransferase (Homo sapiens), sequence (P11086 whole entry, looked up): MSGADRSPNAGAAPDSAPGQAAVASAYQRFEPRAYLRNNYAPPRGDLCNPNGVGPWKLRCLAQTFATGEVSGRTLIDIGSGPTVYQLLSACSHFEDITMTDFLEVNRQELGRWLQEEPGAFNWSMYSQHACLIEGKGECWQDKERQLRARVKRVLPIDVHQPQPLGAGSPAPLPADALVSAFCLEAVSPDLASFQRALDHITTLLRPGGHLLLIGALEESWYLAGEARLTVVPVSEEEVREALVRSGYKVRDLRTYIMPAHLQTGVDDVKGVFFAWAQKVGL
row,Compound,activity
1,CCCS(=O)(=O)N1CCCC(Cn2c(C)nc3cccnc32)C1 (stereo not given),4.99%
2,COc1ccc(-c2nnn3c2nc(N2CCOCC2)c2ccccc23)cc1,-35.3%
3,Cc1ccc(NC(=O)N2CCc3c(c4ccccc4n3CC3CC3)C2)cc1,6.82%
4,CC[C@H](C)NC(=O)c1sc(=S)n2c1[nH]c(=O)c1cc(Cl)ccc12,-77%
5,Cc1cc(NS(=O)(=O)c2ccc3[nH]c(=O)[nH]c3c2)ccc1Br,-63.7%
6,CC(C)Cn1c(=O)c2ccccc2n2c(CCC(=O)N3CCN(c4ccccc4F)CC3)nnc12,-8.56%
7,c1ccc(-c2cc3c(cn2)NCCN(Cc2ccccn2)C3)cc1,-1.82%
8,CCN(CC)CCNC(=O)CCc1nnc2n(CCc3ccccc3)c(=O)c3ccccc3n12,3.34%
9,COc1ccc(S(=O)(=O)NC[C@H]2Cn3c(-c4ccc(Cl)cc4)cnc3CO2)cc1,-17.1%
10,CC1CCN(CCCNC(=O)CCc2nnc3n(Cc4ccc(Cl)cc4)c(=O)c4ccccc4n23)CC1,-5.13%
11,Cc1cccc(N2CCN(C(=O)CCc3nnc4n(CCC(C)C)c(=O)c5ccccc5n34)CC2)c1C,-4.73%
12,CCCC1c2cccn2CCN1C(=O)Nc1ccc(OC)cc1 (stereo not given),-7.43%
13,COc1cccc(CN2CCCC3(CNc4ccccc4[S+](=O)([O-])N3)C2)c1 (stereo not given),-3.23%
14,COc1ccccc1-c1[nH]nc2ncc(C(=O)N3CCN(Cc4ccccc4)CC3)nc12,-61.8%
15,Cc1cnc(C2CCC2)n1C1CCN(C(=O)CCC2CCCC2)CC1,-7.48%
16,Cc1cc(-c2cc3c(cn2)N(C)CCN(C)C3)ccn1,3.56%
17,O=[S+]1([O-])NC2(CCCN(Cc3c(F)cccc3Cl)C2)COc2ccccc21 (stereo not given),-3.56%
18,Cc1noc(C)c1-c1cnc(Nc2ccncc2)c2c1CCO2,2.25%
19,CNc1cc(C2CC(NC(=O)COc3ccc(Cl)cc3C)C2)nc(N)n1 (stereo not given),6.12%
20,COc1ccccc1CNC(=O)C1(C)Cn2c(cc3ccccc32)C(=O)N1Cc1ccc(OC)c(OC)c1 (stereo not given),-1.32%

row,Compound,activity
1,COc1cccc([S+](=O)([O-])N2CCC3(C2)N=C(c2cccnc2)C(=O)N3)c1 (stereo not given),-16.9%
2,O=C(NCc1ccc2c(c1)OCO2)c1sc(=S)n2c1[nH]c(=O)c1ccc(Cl)cc12,-92.6%
3,O=C(NCc1cccc(F)c1)c1nc2c(o1)CCN(CC1CCCC1)CC2,-10.1%
4,COc1ccc(NC(=O)CCc2ccnc(N3CCCC3)c2)c(OC)c1,-2.38%
5,Cc1cccc(N2CCN(C(=O)CCc3nnc4n(CC(C)C)c(=O)c5ccccc5n34)CC2)c1C,4.08%
6,O=C(NCc1cccc(Cl)c1)c1sc(=S)n2c1[nH]c(=O)c1cc3c(cc12)OCO3,-39.9%
7,Cc1ccc(NC(=O)CSc2nnc3n(CC(C)C)c(=O)c4ccccc4n23)cc1,-2.78%
8,Cc1cnc(C2CC2)n1C1CCN(S(=O)(=O)c2ccc3c(c2)OCCO3)CC1,-0.889%
9,COc1ccccc1CC(=O)N1CCCc2ncc(C(=O)Nc3cccc(Cl)c3)cc21,3.39%
10,COC(=O)C(Cc1c[nH]c2ccccc12)NC(=O)c1ccccc1Br (stereo not given),-7.16%
11,CCCn1c(=O)c2cc(F)ccc2n2c(SCc3c(F)cccc3Cl)nnc12,0.382%
12,COc1ccc(CCN2C(=O)c3cc4oc(C)cc4n3CC2(C)C(=O)NC2CCCCC2)cc1OC (stereo not given),-5.67%
13,COc1ccc(OC)c2c1cc1n2CC(C)(C(=O)NC2CCCCC2)N(Cc2cccnc2)C1=O (stereo not given),-10.7%
14,Cc1ccc(Cn2c(=O)c3ccccc3n3c(CCC(=O)NCCCN4CCN(C)CC4)nnc23)cc1,3.42%
15,CN1CCN(c2ncnc3sc4c(c23)CCNC4)CC1,-15%
16,COc1ccc(C2CC(=O)c3cc(-c4nc(-c5cccc([N+](=O)[O-])c5)cs4)c(=O)n(-c4ccccc4N)c3C2)cc1 (stereo not given),-5.29%
17,CCCC1c2cccn2CCN1C(=O)Nc1ccc(F)cc1F (stereo not given),-3.85%
18,O=C(Cc1ccsc1)Nc1ccc2c(N3CCCC3)ncnc2c1,-6.83%
19,CCCC1c2cccn2CCN1C(=O)Nc1ccc(C)cc1Cl (stereo not given),-0.613%
20,COc1ccc(OC)c2c1cc1n2CC(C)(C(=O)NC2CCCCC2)N(Cc2ccccn2)C1=O (stereo not given),-6.38%
